Experimental data as given in PubChem BioAssay.
Several values for one entry are separate records, joined by “and”; a condition that tells them apart may be missing. Identical values can stand only once.

How the values were obtained:
[1] = test system: Human papillomavirus type 1a protein E7 (residues 44-93); assay: HPV1a E7 fragment binders on microarrays, primary screen, biochemical, small-molecule microarray, residues 44-93, 635 nm fluorescence (AID 1108); conditions: small-molecule microarray binding, fluorescence 635 nm; higher = more signal;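 note: E7 fragment applied at 1 µg/mL in TBST for 1 h at 4 C; score combines spot fluorescence with its signal to noise ratio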
[2] = modulators of HCV replicon luciferase signal, primary screen, HCV replication inhibitor project, Huh7 cells, luciferase reporter (AID 1109); conditions: 48 h, higher = more signal;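 note: huh7 hepatoma cells harbouring a luciferase neomycin HCV replicon reporter; luciferase luminescence as measure of HCV replicon replication; test concentration not given here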
[3] = target: Left-right determination factor 2 (Homo sapiens) (UniProt O00292); assay: LEFTY2 binders on small-molecule microarrays, primary screen, biochemical, small-molecule microarray, 635 nm fluorescence scan (AID 1110); conditions: LEFTY2 binding, higher = more signal
[4] = target: Calmodulin-1 (Homo sapiens) (UniProt P0DP23); assay: CALM1 binders on microarrays, EGTA buffer, profiling panel, biochemical, small-molecule microarray, Cy5-labelled CALM1 (AID 1111); conditions: Cy5-CALM1 binding fluorescence, higher = more signal;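 note: labelled calmodulin applied in Tris saline Tween buffer holding calcium plus EGTA and DTT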
[5] = target: Calmodulin-1 (Homo sapiens) (UniProt P0DP23); assay: calcium-bound CALM1 binders on microarrays, profiling panel, artefact control for SMM control-protein annotation, biochemical, small-molecule microarray, Cy5-labelled CALM1, plus calcium (AID 1112); conditions: Cy5-CALM1 binding fluorescence, higher = more signal;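 note: score merges spot fluorescence with signal to noise from triplicate slides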
[6] = small-molecule microarray binders of probe aWnt5a, primary screen, biochemical, biotinylated probe, 635/667 nm fluorescence (AID 1113); conditions: higher = more signal;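 note: score merges 667 nm fluorescence intensity with signal-to-noise per printed feature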
[7] = small-molecule microarray binders of probe aShh, primary screen, biochemical, biotinylated probe, 635/667 nm fluorescence (AID 1114); conditions: higher = more signal;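 note: probe is biotin-labelled aShh protein from a stem cell growth factor screen; measures binding of labelled protein to compounds printed on the slide; score merges feature fluorescence at 667 nm with signal-to-noise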
[8] = small-molecule microarray binders of probe aNog, primary screen, biochemical, biotinylated probe, 635/667 nm fluorescence (AID 1115); conditions: higher = more signal;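 note: probe is biotinylated aNog protein used at 0.15 µg/mL for 1 h at 4 C; z-score combines 667 nm fluorescence of each spot with its signal to noise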
[9] = target: Torsin-1A-interacting protein 1 (Homo sapiens) (UniProt Q5JTV8); assay: LAP1 binders from COS7 cell lysate, primary screen, small-molecule microarray, 635/667 nm fluorescence (AID 1116); conditions: COS7-hLAP1 lysate binding, 635 nm fluorescence, higher = more signal
[10] = target: Alpha-bungarotoxin (Bungarus multicinctus) (UniProt P60615); assay: alpha-bungarotoxin binders on microarray, profiling panel, artefact control for SMM control protein annotation, biochemical, small-molecule microarray, Alexa647 label, 635/667 nm fluorescence (AID 1117); conditions: alpha-BTX-A647 binding fluorescence, higher = more signal
Alpha-bungarotoxin (Bungarus multicinctus), sequence (P60615 whole entry, looked up): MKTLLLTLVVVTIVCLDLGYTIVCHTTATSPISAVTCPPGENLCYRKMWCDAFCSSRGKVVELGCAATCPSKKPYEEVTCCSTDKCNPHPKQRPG

Left-right determination factor 2 (Homo sapiens), sequence (O00292 whole entry, looked up): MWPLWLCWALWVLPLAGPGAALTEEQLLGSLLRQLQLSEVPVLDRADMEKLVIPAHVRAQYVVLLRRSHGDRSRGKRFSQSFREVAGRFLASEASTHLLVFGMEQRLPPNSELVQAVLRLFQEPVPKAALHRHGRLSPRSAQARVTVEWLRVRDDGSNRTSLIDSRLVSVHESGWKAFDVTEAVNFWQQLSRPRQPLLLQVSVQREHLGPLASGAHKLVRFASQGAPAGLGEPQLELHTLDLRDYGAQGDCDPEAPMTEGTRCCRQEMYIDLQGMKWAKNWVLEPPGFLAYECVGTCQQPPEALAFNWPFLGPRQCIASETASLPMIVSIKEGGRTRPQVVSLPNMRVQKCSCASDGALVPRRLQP
Torsin-1A-interacting protein 1 (Homo sapiens), sequence (Q5JTV8 whole entry, looked up): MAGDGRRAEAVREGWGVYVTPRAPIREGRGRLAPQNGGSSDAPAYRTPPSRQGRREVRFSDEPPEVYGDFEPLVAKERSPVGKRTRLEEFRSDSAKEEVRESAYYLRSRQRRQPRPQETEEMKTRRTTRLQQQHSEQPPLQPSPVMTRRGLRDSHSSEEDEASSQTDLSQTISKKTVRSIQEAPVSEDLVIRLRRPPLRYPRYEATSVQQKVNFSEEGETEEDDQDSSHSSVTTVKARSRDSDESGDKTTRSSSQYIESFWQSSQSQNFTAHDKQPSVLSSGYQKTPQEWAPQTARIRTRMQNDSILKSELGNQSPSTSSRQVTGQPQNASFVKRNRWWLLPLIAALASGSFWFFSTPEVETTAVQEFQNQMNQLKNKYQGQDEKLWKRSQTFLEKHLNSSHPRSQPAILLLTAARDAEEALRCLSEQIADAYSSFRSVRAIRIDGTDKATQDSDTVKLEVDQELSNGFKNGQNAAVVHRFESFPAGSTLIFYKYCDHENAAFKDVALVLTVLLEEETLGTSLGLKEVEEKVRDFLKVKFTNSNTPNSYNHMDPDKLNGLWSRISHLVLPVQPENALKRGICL

Row | Structure (SMILES) | composite z-score [1] | z-score [2] | composite z-score [3] | composite z-score [4] | composite z-score [5] | composite z-score [6] | composite z-score [7] | composite z-score [8] | composite z-score [9] | composite z-score [10]
1 | CC(C)CCN1CCc2nc(-c3ccccc3)c3c(c2C1)CO[C@@H](C)C3 | 1.35 | -0.952 | 0.457 | -0.083 | -0.399 | -0.0944 | -0.138 | -0.036 | 0.565 | 0.416
2 | COC(=O)C1=C2N(Cc3ccccc3)C(C)=C(C(=O)OC)[C@@H](c3ccccc3)N2C(=O)[C@](O)(C(=O)OC)C1 | -0.101 and 0.137 | 0.591 and 0.406 | 0.198 and 0.531 | 0.225 and -0.29 | -0.803 and -0.391 | -0.169 and -0.237 | -0.214 and -0.0914 | -0.18 and 0.162 | -0.203 and 1.01 | 0.661 and 0.171
3 | Cc1cc2c(nc1C)CCCN2CC(O)CN1CCCc2nc(-c3ccc(Br)cc3)ccc21 (stereo not given) | 1.32 and 1.19 | -1.3 and -2.09 | 0.917 and 0.75 | 0.645 and 1.01 | -0.0329 and 0.151 | 0.361 and 0.499 | 0.641 and 1.58 | 0.676 and 1.1 | 0.126 and 1.1 | 1.92 and 2.78
4 | CC(CO)N1C(=O)[C@@H]2C3C(=O)OCCC=C[C@H]3OC23C=CCN(C(C)(C)C)C(=O)[C@@H]13 (stereo not given in full) | -0.925 and -1 | -0.319 and -0.502 | -1.51 and -0.114 | -0.286 and -0.991 | 1.02 and -1.03 | -0.222 and -0.0584 | -0.168 and -0.0553 | -0.219 and -0.46 | 0.232 and 1.48 | -2.94 and -0.198
5 | C=C[C@@H](OC)[C@H](O)c1ccc(O)c(F)c1 | -0.829 and -1.4 | 0.0695 and 0.896 | -1.68 and -1.07 | -0.692 and -1.45 | -0.898 and -1.11 | -0.328 and -0.268 | -0.0553 and -0.0709 | -0.564 and -0.908 | -0.104 and -0.362 | -1.14 and -0.617
6 | COC(=O)C1=C(C)N(Cc2ccccc2)[C@]23O[C@](C(=O)OC)(C(=O)N2[C@@H]1c1ccccc1)[C@H]1C(=O)N(c2ccccc2)C(=O)[C@H]13 | -0.167 and 0.131 | -0.716 and -0.479 | 0.688 and 0.613 | 0.361 and -0.212 | -0.298 and -0.362 | -0.197 and -0.0882 | -0.304 and -0.0066 | -0.341 and 0.0299 | -0.233 and 0.633 | 1.34 and 1.08
7 | C=CCN(CCCC)C(=O)C1N(c2ccc(CCO)cc2)C(=O)C2C(C(=O)O)C3C=CC21O3 (stereo not given) | -2.07 and -0.32 | -0.213 and 1.02 | -2.86 and -4.53 | -0.828 and -1.3 | 0.33 and 0.554 | -0.221 and -0.296 | 0.0796 and 0.292 | -0.265 and -0.565 | -0.994 and -1 | -0.577 and -1.86
8 | C=C[C@H](OC)[C@@H](O)c1ccc(OCCO)cc1 | -1.76 and -0.748 | -0.142 and 1.09 | -1.51 and -1.36 | -1.51 and -0.219 | -0.045 and -0.319 | -0.262 and -0.213 | -0.276 and -0.221 | -0.674 and -0.402 | 0.376 and -0.199 | -1.55 and -1.04
9 | CCN1C(=O)[C@H]2[C@H]3[C@H](O)[C@H](O)CC(=NOC[C@@H](O)COCc4ccco4)[C@@H]3CC[C@H]2C1=O | -1.08 and -1.63 | 0.0085 and 1.42 | 1.32 and 0.764 | -1.05 and -0.872 | -1.72 and -1.74 | -0.0721 and -0.232 | -0.145 and -0.138 | 0.0326 and -0.0236 | 0.205 and -0.291 | 0.0851 and -0.421
10 | COC(=O)C1=C(C)N(Cc2ccccc2)C2=C(C(C)=O)[C@H](c3ccccc3)[C@@](O)(C(=O)OC)C(=O)N2[C@@H]1c1ccccc1 | 0.895 and -1.59 | -0.396 and 0.347 | 0.64 and -0.705 | -0.271 and -0.503 | 0.004 and -0.587 | -0.0944 and 0.0102 | 0.151 and -0.0146 | -0.205 and -0.342 | -0.0984 and -0.136 | 0.538 and -0.436
11 | C=CCN(C(=O)C1N(CCOCCO)C(=O)C2C(C(=O)O)C3C=CC21O3)C(C)(C)C (stereo not given) | -1.22 and -1.53 | 0.178 and 0.975 | -4.53 and -1.35 | -0.219 and -0.133 | 0.785 and 0.498 | -0.27 and -0.352 | -0.138 and -0.214 | -0.158 and -0.509 | -1.53 and -1.78 | -0.606 and -0.737
12 | CCOC(=O)c1ccc(NC(=O)O[C@H]2[C@H](OC(=O)Nc3ccccc3)[C@@H](OC(=O)Nc3ccccc3)[C@@H](OC)O[C@@H]2CO)cc1 | 0.249 and 1.18 | -3.3 and -1.82 | 0.772 and 0.53 | 2.04 and 1.81 | 0.114 and -0.0271 | 0.0618 and 0.199 | 0.613 and 0.204 | 1.32 and 0.386 | 1.2 and 1.5 | 2.04 and 1.85
13 | C=CCN(Cc1ccccc1)C(=O)C1N(c2c(Cl)cccc2CO)C(=O)C2C(C(=O)O)C3C=CC21O3 (stereo not given) | -2.6 and -0.99 | -0.431 and -0.961 | -3.36 and -2.65 | -0.998 and -0.846 | 0.686 and 0.031 | -0.215 and -0.291 | -0.221 and -0.0866 | -0.261 and -0.281 | -0.74 and -0.831 | -2.7 and -1.89
14 | O=C1[C@H]2[C@H]3[C@H](O)[C@H](O)CC(=NOCc4ccccc4)[C@H]3CC[C@H]2C(=O)N1Cc1ccccc1 | -0.424 | -0.44 | 0.552 | -0.0595 | -0.477 | -0.222 | -0.0772 | -0.182 | 0.197 | -0.0806
15 | COc1ccc(-c2ccc3c(n2)CCCN3CC(O)CN2CCCc3nc(-c4ccc(Br)cc4)ccc32)cc1 (stereo not given) | 0.363 and -0.763 | -2.44 and -0.174 | 0.61 and 0.922 | 0.347 and 0.413 | 0.116 and -0.108 | 0.0994 and -0.006 | 0.896 and 0.233 | 0.202 and 0.309 | 0.498 and 0.282 | 2.04 and 1.76
16 | COC(=O)CC=C[C@@H](C)[C@@H](CO)NS(=O)(=O)c1ccc(C)cc1 | -0.314 and 0.755 | -0.465 and -0.0825 | 0.632 and 0.966 | -0.442 and -0.343 | -1.01 and -0.837 | -0.0405 and -0.0994 | -0.522 and 0.111 | -0.0503 and 0.0287 | -0.145 and 0.808 | -0.309 and 0.0211
17 | Cc1cc2c(nc1C)CCCN2CC(C)ON=C[C@@H](C)[C@H](OCc1ccccc1)C(C)C (stereo not given in full) | -1.88 | -1.26 | 0.339 | -0.398 | -0.304 | -0.0125 | -0.0035 | 0.0811 | -0.0342 | -0.0161
